A selection: hits, their analogues and other compounds. The true share with any hit is near 4.2%.
TIM10 inh = TIM10 yeast growth inhibition; S. cerevisiae TIM10 strain growth, BacTiter-Glo luminescence, 24 h; 330,000 compounds, 1.4% hits; inhibition, % at 10 µM; AID 463195;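 active = inhibition of 40% or more at the single tested concentration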;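 note: wild-type TIM10 isogenic control strain grown at permissive 25 °C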
V-ATPase pHluor = yeast V-ATPase proton transport regulation by pHLuorin; S. cerevisiae, pHLuorin cytosolic pH fluorescence; AID 504577; 350,000 compounds, 0.37% hits; response, % at 10 µM; in the data active = response mostly above about 7.3%, no sharp cut-off; inactive = mostly below about 5.4%; note: actives read high
NALP3 yeast inh = blocks the NALP3 inflammasome reconstituted in yeast; Yeast reconstituted NLRP3/ASC/caspase-1, beta-gal luminescence, 24 h; inhibition, % at 10 µM; 330,000 compounds, 0.39% hits; AID 2825;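 active = inhibition of 50% or more; inactive = inhibition below 50%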
tim23-1 inh = tim23-1 yeast growth inhibition; S. cerevisiae tim23-1 growth, BacTiter-Glo luminescence, 24 h; inhibition, % at 20 µM; 330,000 compounds, 1.3% hits;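 active = growth inhibition of the mutant yeast at or above 50%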;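 note: temperature-sensitive mutant grown at 25 °C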
NALP1 inh = NALP1 inhibition. S. cerevisiae NALP1/ASC/caspase-1 growth, X-gal OD620, 72 h. inhibition, % at 10 µM. 280,000 compounds, 0.61% hits; in the data active = inhibition mostly above about 24%, no sharp cut-off; inactive = mostly below about 32%
tim10-1 inh = tim10-1 yeast growth inhibition. S. cerevisiae tim10-1 ts strain growth, BacTiter-Glo, 24 h. inhibition, % at 20 µM. 330,000 compounds, 2.2% hits;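 active = inhibition of at least 40%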;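 note: mutant grown at 25 °C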
tim10-1 confirm = confirmation of tim10-1 mutant yeast growth inhibitors; shares compounds with tim10-1 inh; S. cerevisiae tim10-1 ts strain growth, BacTiter-Glo, 24 h; inhibition, % at 20 µM; 7,400 compounds, 56% hits; AID 463213;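 active = inhibition of yeast growth at or above a set limit in either of two repeat tests at 20 µM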;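 note: tim10-1 mutant grown at permissive 25 °C to find synthetic lethal compounds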
Numbers stand for hits; n = inactive; x = not tested or not shown.

SMILES	TIM10 inh	V-ATPase pHluor	NALP3 yeast inh	tim23-1 inh	NALP1 inh	tim10-1 inh	tim10-1 confirm
Cc1cccc(CSC(Nc2ccc(F)cc2)=C(C#N)C#N)c1	n	n	n	n	n	44	n
CCN(CC)CCN(C(=O)c1ccc2c(c1)CCCC2)c1nc2ccc(OC)cc2s1	n	n	n	n	n	51.8	35.8
Cc1occc1C(=O)NNC(=O)c1ccccc1Br	n	n	n	n	n	n	x
CCc1nnc(N/N=C/c2ccc(N3CCC(C)CC3)c([N+](=O)[O-])c2)n1N	n	16.2	n	n	n	47.6	42.0
CN1CC(c2ccccc2)C2(SC(=S)N(Cc3ccco3)C2=O)C12C(=O)Nc1ccccc12 (configuration not stated)	n	n	n	n	n	44	n
O=C(/C=C/c1cccc([N+](=O)[O-])c1)OCC(=O)N1CCCCC1	x	n	x	x	x	x	x
Cc1cccc(N2CCN(C(=O)c3ccc4ncsc4c3)CC2)c1C	x	n	x	x	n	x	x
COc1ccc(N(C)S(=O)(=O)c2cccc(C(=O)Nc3nc4ccccc4[nH]3)c2)cc1	n	n	n	n	n	40.7	n
C/C(=N\NC(=O)c1cc2c(s1)CCC(C)C2)c1ccncc1 (configuration not stated)	n	n	n	n	n	54	32
COc1ccccc1CN1CC(C(=O)N2CCC(C(=O)c3ccccc3)CC2)CCC1=O (configuration not stated)	n	n	n	n	n	n	x
COc1ccccc1C/C(N)=N/OC(=O)c1ccco1	n	n	n	n	n	50	38
CC(=O)c1cccc(OC(=O)c2cc(S(=O)(=O)N3CCOCC3)ccc2N2CCCC2)c1	n	n	n	n	x	n	x
O=C(OCCc1cc2ccccc2c(=O)o1)c1ccc2c(c1)OCO2	n	n	n	n	x	n	x
COc1ccc(C)cc1NC(=O)c1cc(S(=O)(=O)N2CCC3(CC2)OCCO3)ccc1F	n	n	n	n	n	46	n
CCc1c(C(=O)N2CCCN(C)CC2)csc1C	n	n	n	n	n	n	x
CCC1CCCCN1c1cc(C)nc2cc(-c3cccc(C)c3)nn12 (configuration not stated)	n	n	n	n	n	41.9	n
O=C(NC1C/C(=N/O)c2cc3c(cc21)OCO3)C(F)(F)F (configuration not stated)	n	n	n	n	n	n	x
Cc1nn(S(=O)(=O)c2ccccc2)c(C)c1S(=O)(=O)N1CCOCC1	n	n	n	n	n	n	x
O=C(CN1CCN(S(=O)(=O)c2ccc(F)c(Cl)c2)CC1)N1CCNC1=O	n	n	n	n	x	n	x
S=C(Nc1nc2c(s1)CCCC2)NC1CC1	n	n	n	n	n	41	n
O=C(c1cc2cc(Cl)ccc2[nH]1)N1CCN(Cc2ccc3c(c2)OCO3)CC1	n	n	n	n	n	49	n
COc1ccc(/C(N)=N/OC(=O)CCC2CCCC2)cc1OC	n	n	n	n	n	45.7	36.8
CCOC(=O)[C@H]1[C@H]2COc3ccc(C)cc3[C@@H]2N2C(=O)c3cc(Cl)ccc3NC(=O)[C@@]12C	n	n	n	n	x	40	n
CCOC(=O)c1cnc(-c2ccccc2O)nc1Cl	n	n	n	n	n	n	x
Cc1cc(NC(=O)CSc2ncc(C(=O)O)n2-c2ccc(F)cc2)no1	n	n	n	n	x	n	x
SMILES	TIM10 inh	V-ATPase pHluor	NALP3 yeast inh	tim23-1 inh	NALP1 inh	tim10-1 inh	tim10-1 confirm
CCCCC(CCC(=O)O)(C(=O)OCC)c1csc(Nc2ccccc2)n1 (configuration not stated)	n	n	n	n	n	42	n
COc1ccc(N2CCN(c3ccc4nnc(CCC(=O)Nc5ccc(C)cc5)n4n3)CC2)cc1	n	n	n	n	n	n	x
COC(=O)c1ccc(CN2CCc3ccccc32)cc1	n	n	n	n	n	n	x
C/C(=N/NC(=O)c1ccc(Br)o1)c1cccc(NC(=O)c2ccc(F)cc2)c1	n	n	n	n	n	49.3	39.5
CC(C)c1cccc(-c2ccc3c(c2)S(=O)(=O)c2cccc(C(=O)NCc4ccco4)c2C3=O)c1	n	n	n	n	x	n	x
CC(c1nc2ccccc2n1Cc1ccccc1)N1CCCCC1 (configuration not stated)	n	n	n	n	n	n	x
Cc1ccc(-c2cc(-c3ccccc3Cl)c(C#N)c(N)n2)o1	n	n	n	n	n	41	n
Cc1cc(N2CCOCC2)nc2ccc(NC(=S)NCCC(C)C)cc12	n	n	n	n	n	43.7	28.5

Screening results: PubChem BioAssay, several laboratories
